Test results: PubChem BioAssay AID651636 (Sanford-Burnham Center for Chemical Genomics, 2012)
The whole screen tested about 360,000 compounds, of which about 3,000 (0.83%) were called active. The sample holds actives, similar compounds and a random draw of the others, so the mix is not that of the screen. Cut-off read from the data, not from the text of the source: active = inhibition above about 38%; inactive = the rest.

Each molecule was assayed against G-protein coupled receptor 183 (Homo sapiens) (UniProt P32249) (assay: blockers of oxysterol-driven EBI2 arrestin signaling – cell-based, luminescence, 7a,25-OHC stimulation, uHTS, primary screen (AID 651636;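 note: enzyme fragment complementation signal reports receptor beta-arrestin coupling in cells; 0% = agonist plus DMSO wells and 100% = wells without agonist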)). Settings: EBI2 beta-arrestin recruitment, 7a,25-OHC stimulated, at 5 µM, hits give high values.
Sequence of G-protein coupled receptor 183 (Homo sapiens) (P32249 whole entry, looked up, the tested form may be a part): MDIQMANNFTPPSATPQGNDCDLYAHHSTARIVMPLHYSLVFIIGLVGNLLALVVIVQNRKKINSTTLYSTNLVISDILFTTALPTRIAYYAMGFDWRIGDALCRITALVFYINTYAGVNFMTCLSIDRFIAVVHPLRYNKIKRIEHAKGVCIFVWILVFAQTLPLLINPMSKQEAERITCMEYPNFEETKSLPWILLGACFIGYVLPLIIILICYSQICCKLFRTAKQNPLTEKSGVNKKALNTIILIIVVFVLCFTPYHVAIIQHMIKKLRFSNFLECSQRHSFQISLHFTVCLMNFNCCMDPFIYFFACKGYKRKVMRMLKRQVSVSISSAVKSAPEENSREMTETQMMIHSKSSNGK

inhibition, inactive:
COc1ccccc1-c1cc2nc(NCc3cccc(Cl)c3)ccn2n1 4.55%, CCCCOCCCNC(=O)C[C@@H]1C[C@@]2(C(=O)OC)CCCCC=C2N(CCC2=CCCCC2)C1=O 3.92%, CCOC(=O)/C(=N\Nc1ccccc1Cl)N(C)C1CCS(=O)(=O)C1 (centres undefined) 1.11%, CCC1SC(CC)C(=O)N(CC(=O)NC2CCCCC2)C1=O (centres undefined) -0.813%, CC(C)c1ccc(N2CC(C(=O)Nc3nccs3)CC2=O)cc1 (centres undefined) 5.79%, NCCCCC(C(=O)O)N(C(=O)OCc1ccccc1)C(=O)OCc1ccccc1 (centres undefined) -5.81%, COC(=O)[C@@]12C[C@@H](CC(=O)NCCCCc3ccccc3)C(=O)N(Cc3ccccc3)C1=CCC(C)(C)C2 17.4%, CCNC(=S)N1CCN(S(=O)(=O)c2ccc(Cl)s2)CC1 -5.4%, CN1CCN(C(=O)Cn2c(C(F)(F)F)nc3ccccc32)CC1 -3.36%, O=C(/C=C/c1ccccc1[N+](=O)[O-])OCC(=O)N1CCCC1 -0.221%, Cc1nc(C(F)(F)F)ccc1C(=O)N1CCC1(C)C(=O)NS(=O)(=O)c1ccc(F)cc1F (centres undefined) 3.24%, CC1CCN(S(=O)(=O)c2ccc(NC(=O)C3CC(=O)N(c4ccccc4)C3)cc2)CC1 (centres undefined) 38%, CCOc1ccc(S(=O)(=O)Nc2ccncc2)c(C)c1C -5.77%, CC(=O)N1CCN(CC(c2ccccc2)c2ccccc2)CC1 -1.32%, CCCCCCCCN1C(=O)[C@H](CC(=O)NCC23CC4CC(CC(C4)C2)C3)C[C@@]2(C(=O)OC)CCCCC=C12 8.12%, COc1ccc(C(c2nnnn2C2CCCCC2)N2CCN(c3ccccc3F)CC2)cc1 (centres undefined) 31.1%, CC(Oc1ccc(F)cc1)C(=O)N1CCN(c2ncccn2)CC1 (centres undefined) -0.409%, Cc1ccc(C)c(C(=O)N2CCC(n3nccc3NC(=O)C3CC3)CC2)c1 5.07%, COc1ccccc1CNC(=O)C1CCN(c2nc3ccccc3o2)CC1 4.11%, Cc1cccc(Oc2c([N+](=O)[O-])c(=O)n(C)c3ccccc23)c1 -38.4%, CC(C)CCNC(=O)CCNS(=O)(=O)c1ccc(Cl)cc1 -4.48%, CCCn1nc(C(=O)N2CCCc3ccccc32)c2ccccc2c1=O 14.1%, CC(Oc1ccc(Cl)cc1)C(=O)Nc1ncccn1 (centres undefined) -3.28%, CCC1CO/C(=C(\C(=C(Cl)Cl)N2CCOCC2)[N+](=O)[O-])N1 (centres undefined) -3.56%, CCOC(=O)c1cnc(SCc2nc(N)nc(Nc3ccc(OC)cc3)n2)nc1N -2.38%, COc1ccc(N2CCN(c3ccc([N+](=O)[O-])nc3)CC2)cc1 6.82%, Brc1ccc(/C=N/N2CCN(C3c4ccccc4-c4ccccc43)CC2)s1 6.47%, O=C(Cc1ccccc1Cl)N1CCN(c2ccccn2)CC1 7.34%, CS(=O)(=O)N1CCN(C(=O)CSc2ccccc2)CC1 4.92%, Cc1nc(-c2ccc(Cl)cc2)sc1C(=O)CBr 10.7%, Cn1c(NC(=O)c2ccco2)c(-c2ccccc2Cl)c(=O)c2ccccc21 2.45%, Cn1c(=O)c(=O)n(C)c2cc(S(=O)(=O)CCC(=O)N3CCCCC3)ccc21 -3.96%, COc1ccc(OC)c(C(=O)c2coc3ccc(OC)cc23)c1 5.5%, COc1ccc(-n2cc(-c3ccccc3)c3c(=S)nc[nH]c32)cc1 14.3%, CC1(C(=O)NCc2ccccc2)CSCC(=O)N1CCCn1ccnc1 (centres undefined) 4.35%, Cc1cccn2c(=O)c(/C=C(\C#N)S(=O)(=O)c3ccc(Cl)cc3)c(N3CCC(C(N)=O)CC3)nc12 -5.33%, CC(Sc1ccccc1F)C(=O)Nc1cccc(S(=O)(=O)N2CCOCC2)c1 (centres undefined) 7.64%, CCCCCN1CC(O)=C(c2nc(-c3ccc(Cl)cc3)cs2)C1=N -3.67%, CCOc1cc(-c2conc2N)cc(OCC)c1OCC 7.1%, N#CC1=C(SCc2ccc(C#N)cc2)N=C(N)C(c2nc(-c3ccccc3)cs2)C12CCCCC2 (centres undefined) 15.1%, CCCn1nc(NC(=O)C(C)C)c2cc3cc(OC)ccc3nc21 16.4%, O=C(NCCS(=O)(=O)N1CCN(c2ccc(F)cc2)CC1)c1ccc2c(c1)OCO2 5.18%, O=C(C1CCN(S(=O)(=O)c2cnc[nH]2)CC1)N1CCN(Cc2ccc3c(c2)OCO3)CC1 -0.0388%, O=C(CN1CCN(S(=O)(=O)c2ccc(Cl)s2)CC1)N1CCCCC1 -6.5%, COC(=O)c1ccc(NC(=O)CSc2nnc(Cc3cccn3C)n2-c2ccc(F)cc2)cc1 -2.09%, COc1ccc(CCNC(=O)CCn2c(=O)c3ccccc3n(CC(=O)NCC3CCCO3)c2=O)cc1OC (centres undefined) -15.5%, O=C1C(=O)N(c2ccccc2)c2ccccc21 4.82%, Nc1nc(SCC(=O)NN(c2ccccc2)c2ccccc2)n[nH]1 -1.98%, CC(=O)c1cc(-c2ccccc2)n(CCC(=O)NC2CCCCCC2)c1C -14.6%, CSCCC(NC(=O)COc1ccccc1)C(=O)N1CCN(c2cccc(C(F)(F)F)c2)CC1 (centres undefined) 26.3%, COc1ccc(CN(Cc2ccco2)S(=O)(=O)c2ccc(S(=O)(=O)N3CCCC3)cc2)cc1 -7.47%, CC(C)C[C@@H]1COc2cc(N3CCC[C@@H]3CO)ccc2S(=O)(=O)N1 -0.978%, CCn1c(C)c(C)c2cc(C(=O)N3CCN(c4cccc(C)c4C)CC3)ccc21 15.1%, COc1ccc([N+](=O)[O-])cc1NC(=O)CC1SC(=Nc2cccc(C)c2C)N(/N=C(\C)c2ccc(C)cc2)C1=O (centres undefined) 3.23%, CCCc1[nH]nc2c1C(c1ccc(Br)s1)C(C#N)=C(N)O2 (centres undefined) -18.9%, COc1cccc(N(CC(=O)NC2CCCC2)C(=O)Cn2nnc(-c3ccc(C)cc3)n2)c1 7.66%, Cc1c(CN2CCCC(C(=O)c3cccc(Cl)c3)C2)c(=O)n(-c2ccccc2)n1C (centres undefined) 5.82%, O=C(CCCC(=O)N(CC(=O)NC1CCCC1)Cc1ccccc1Cl)Nc1ccccn1 -4.48%, CCOc1ccc(/C=C/C(=O)N(CC)CC(=O)NCc2cccs2)cc1OC 2.03%, COCCCNc1ccn2nc(-c3ccc(CC(C)C)cc3)cc2n1 36.9%, Cc1ccc(SCCC(=O)NC(C(C)C)C(C)C)cc1 5.4%, Cc1sc(NC(=O)C2C3CCC(O3)C2C(=O)O)c(C(=O)OC(C)C)c1-c1ccc(Cl)cc1 (centres undefined) 2.12%, COc1ccc(N(C(=O)c2snc(C(N)=O)c2N)C(C(=O)NC2CCCC2)c2ccc(C)o2)c(OC)c1 (centres undefined) 34.7%, CCOc1ccc(S(=O)(=O)NCCC(=O)NCC2CCCO2)cc1 (centres undefined) -4.42%, COc1cccc(NC(=O)CC2C(=O)NCCN2C(=S)Nc2ccc(F)cc2)c1 (centres undefined) 9.02%, O=C1C=C(c2cccc(Cl)c2)C[C@@H](c2ccc(F)cc2)C1 22.1%, Cc1cccc(N2CCN(C(=O)/C=C/c3ccco3)CC2)c1C 33%, CCn1c(=S)sc2c(=O)n(CC(=O)Nc3ccc(OC)cc3)c(C)nc21 1.99%, CC(C)(C)OC(=O)C[C@@H]1C/C=C\C[C@@H](CC(=O)N[C@@H](CO)Cc2ccccc2)C(=O)N2CCC[C@H]2COC1=O 1.7%, CCNc1nc(NC(C)C)nc(OCCOC(=O)c2ccccc2)n1 -0.581%, COc1ccc(C(=O)NC2CCN(C(=O)Nc3ccc(F)cc3)CC2)cc1 -4.2%

inhibition, active:
CCOc1ccc(C(C)=O)cc1COC(=O)c1cnc(Cl)c(Cl)c1 43.3%, Cc1cc(OCC(=O)N2CCN(c3ncccn3)CC2)ccc1Cl 86.6%, Cc1cc(C)cc(Oc2nc3c(C)cccn3c(=O)c2/C=C(\C#N)C(=O)NC2CCS(=O)(=O)C2)c1 (centres undefined) 50.3%, COc1ccc(OC)c(C(=O)c2coc3ccc(O)c(CN4CCOCC4)c23)c1 37%, CC1CCc2sc3nc(N4CCN(CCO)CC4)n4ncnc4c3c2C1 (centres undefined) 61.6%, Cc1cs/c(=N\N=C\c2ccc(O)cc2)n1Cc1ccco1 50.6%, CCCCN=C1C([N+](=O)[O-])=CC=C2C1=NC1(CCCCC1)N2O 68.4%, FC(F)(F)Oc1ccccc1C(c1nnnn1C1CCCCC1)N1CCN(C/C=C/c2ccccc2)CC1 (centres undefined) 70.3%, Cc1ccc(-n2ncc3c(=O)n(-c4ccc(C)c(C)c4)c(-c4ccco4)nc32)cc1 51.2%, Cc1ccc(-c2nn(-c3ccccc3)cc2/C=C/C(=O)Nc2cccc(S(N)(=O)=O)c2)cc1 41.1%, CC(C)OC(=O)CN1C(=O)C(=O)c2ccccc21 54.2%, Cc1ccc2oc(=O)c3cnn(CC(=O)N4CCCCCC4)c3c2c1 57.7%, N#Cc1ccc(C2=CC(=O)C[C@H](c3ccc(Cl)cc3)C2)cc1 80.3%, COc1ccccc1CCNC(=O)C1CCN(C(=O)/C=C/c2ccccc2)CC1 86.2%, CC(=O)c1ccc(S(=O)(=O)N2CCN(C(=O)/C=C/c3ccc4ccccc4n3)CC2)cc1 62.3%, COc1ccc(C(=O)/C=C/c2ccc(OC3CSC3)cc2)cc1 60.1%, CCOC(=O)N1CCN(C(=O)COc2ccc(Cl)cc2C)CC1 63.5%, CCOc1ccc(CN(Cc2ccco2)S(=O)(=O)c2ccc(-n3cnnn3)c(OC)c2)cc1 50.9%
